The campaign covered roughly 5,500 compounds. About 2,000 (36%) were called active. Another 18% or so got no clear call; they are omitted. Cut-off read from the data, not from the text of the source: active = normalized growth mostly below about 0.91 (no sharp cut-off); inconclusive = no clear call, values can overlap the other calls; inactive = mostly above about 0.92. The list shows a part of the results.
Assay: chemical genetic growth profiling, strain panel (AID 1159580);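 note: tested at 20 µM; growth read once vehicle control cultures reached saturation at 30 °C; 1 = growth at the plate median or of vehicle wells; lower values mean less growth of the strain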
Conditions: growth OD
[1] = S. cerevisiae deletion strains, locus YAL013W, strain DEP1, stronger effect = lower value
[2] = S. cerevisiae deletion strains, locus YBR229C, strain ROT2, stronger effect = lower value
[3] = S. cerevisiae deletion strains, locus YCL061C, strain MRC1, stronger effect = lower value
[4] = S. cerevisiae deletion strains, locus YDL101C, strain DUN1, stronger effect = lower value
[5] = S. cerevisiae deletion strains, locus YDL134C, strain PPH21, stronger effect = lower value
[6] = S. cerevisiae deletion strains, locus YDR150W, strain NUM1, stronger effect = lower value
[7] = S. cerevisiae deletion strains, locus YEL061C, strain CIN8, stronger effect = lower value
[8] = S. cerevisiae deletion strains, locus YGR078C, strain PAC10, stronger effect = lower value
[9] = S. cerevisiae deletion strains, locus YGR229C, strain SMI1, stronger effect = lower value
[10] = S. cerevisiae deletion strains, locus YHR030C, strain SLT2, stronger effect = lower value
[11] = S. cerevisiae deletion strains, locus YHR087W, strain rtc3, stronger effect = lower value
[12] = S. cerevisiae deletion strains, locus YJR043C, strain POL32, stronger effect = lower value
[13] = S. cerevisiae deletion strains, locus YJR075W, strain HOC1, stronger effect = lower value
[14] = S. cerevisiae deletion strains, locus YLR039C, strain RIC1, stronger effect = lower value
[15] = S. cerevisiae deletion strains, locus YLR058C, strain SHM2 (second series), stronger effect = lower value
[16] = S. cerevisiae deletion strains, locus YLR085C, strain ARP6, stronger effect = lower value
[17] = S. cerevisiae deletion strains, locus YLR262C, strain YPT6, stronger effect = lower value
[18] = S. cerevisiae deletion strains, locus YML094W, strain GIM5, stronger effect = lower value
[19] = S. cerevisiae deletion strains, locus YMR219W, strain ESC1, stronger effect = lower value
[20] = S. cerevisiae deletion strains, locus YMR263W, strain SAP30, stronger effect = lower value
[21] = S. cerevisiae deletion strains, locus YMR307W, strain GAS1, stronger effect = lower value
[22] = S. cerevisiae deletion strains, locus YNL153C, strain GIM3, stronger effect = lower value
[23] = S. cerevisiae deletion strains, locus YNL298W, strain CLA4 (second series), stronger effect = lower value
[24] = S. cerevisiae deletion strains, locus YNL322C, strain KRE1, stronger effect = lower value
[25] = S. cerevisiae deletion strains, locus YNR030W, strain Alg12, stronger effect = lower value
[26] = S. cerevisiae deletion strains, locus YOL006C, strain TOP1, stronger effect = lower value
[27] = S. cerevisiae deletion strains, locus YPL055C, strain LGE1, stronger effect = lower value
[28] = S. cerevisiae deletion strains, locus YPL241C, strain CIN2, stronger effect = lower value
[29] = S. cerevisiae deletion strains, locus YPR135W, strain CTF4, stronger effect = lower value
[30] = S. cerevisiae strains, strain wild type, stronger effect = lower value
[31] = S. cerevisiae deletion strains, locus YJL187C, strain SWE1, stronger effect = lower value
[32] = S. cerevisiae deletion strains, locus YKL190W, strain CNB1, stronger effect = lower value

Measured: normalized growth

Cc1cccc(NC(=S)NC2CC3C=CC2C3)c1 (configuration not stated)
active: [5] 0.904 | [7] 0.905 | [14] 0.685 | [16] 0.435 | [26] 0.182
inactive: [1] 0.939 | [2] 0.998 | [3] 0.979 | [4] 0.985 | [6] 1.01 | [8] 0.978 | [9] 0.987 | [10] 0.91 | [11] 1.02 | [12] 0.926 | [13] 0.994 | [15] 0.993 | [17] 0.825 | [18] 0.882 | [19] 0.984 | [20] 0.949 | [21] 0.688 | S. cerevisiae deletion strains, locus YNL128W, strain TEP1, stronger effect = lower value 0.977 | [22] 0.98 | [23] 0.85 | [24] 0.993 | [25] 0.897 | [27] 0.913 | [28] 0.91 | [29] 0.814 | [30] 0.927

CCOC(=O)c1ccc2[nH]c(-c3ccccc3)cc(=O)c2c1
inactive: [1] 1.02 | [2] 1 | [3] 1.01 | [4] 1.01 | [5] 1.01 | [6] 1.02 | [7] 1.01 | [8] 1.01 | [10] 1.02 | [11] 1 | [31] 1.01 | [12] 1.01 | [13] 0.994 | [32] 1.01 | [14] 1.04 | [15] 1.01 | [16] 1.03 | [17] 1.03 | [18] 0.997 | [19] 1.01 | [20] 0.997 | [22] 1.01 | [23] 1.04 | [24] 1 | [25] 1.04 | [26] 1.04 | [27] 1.11 | [28] 1.03 | [29] 1.09 | [30] 1.03

CN=c1nc(-c2ccccc2)n(-c2ccccc2)s1
inactive: [1] 0.969 | S. cerevisiae deletion strains, locus YAL040C, strain CLN3, stronger effect = lower value 0.983 | S. cerevisiae deletion strains, locus YCL061C, strain MRC1 (second series), stronger effect = lower value 0.984 | [6] 0.973 | S. cerevisiae deletion strains, locus YDR363W, strain ESC2, stronger effect = lower value 0.983 | S. cerevisiae deletion strains, locus YER002W, strain NOP16, stronger effect = lower value 0.982 | [9] 0.905 | [21] 0.947 | [22] 0.905 | S. cerevisiae deletion strains, locus YNL175C, strain NOP13, stronger effect = lower value 0.978 | S. cerevisiae deletion strains, locus YNL197C, strain WHI3, stronger effect = lower value 0.99 | S. cerevisiae deletion strains, locus YNL224C, strain SQS1, stronger effect = lower value 0.987 | [24] 0.978 | S. cerevisiae deletion strains, locus YOR083W, strain WHI5 (second series), stronger effect = lower value 0.961 | [28] 0.982

CCOC(=O)c1sc(-c2ccc(C)cc2)nc1O
active: [1] 0.182 | [2] 0.136 | [4] 0.267 | [5] 0.716 | [6] 0.195 | [7] 0.583 | [8] 0.122 | [10] 0.0748 | [11] 0.135 | [31] 0.107 | [12] 0.337 | [13] 0.174 | [32] 0.46 | [14] 0.409 | [15] 0.129 | [16] 0.228 | [17] 0.464 | [18] 0.345 | [19] 0.218 | [22] 0.301 | [23] 0.118 | [24] 0.313 | [25] 0.438 | [27] 0.659 | [28] 0.463 | [29] 0.368 | [30] 0.518

CCOC(=O)c1nc(-c2ccccc2)sc1C(=O)OCC
inactive: [1] 1 | [2] 0.955 | [4] 0.999 | [5] 0.947 | [6] 1 | [7] 0.958 | [8] 0.973 | [9] 0.958 | [10] 0.735 | [11] 0.958 | [31] 0.947 | [12] 0.973 | [13] 0.907 | [32] 0.961 | [15] 0.968 | [16] 0.833 | [18] 0.921 | [19] 0.963 | [20] 0.977 | [22] 0.995 | [24] 0.981 | [25] 0.912 | [27] 0.979 | [28] 0.921 | [29] 0.741
active: [14] 0.716 | [17] 0.814 | [23] 0.766 | [26] 0.718

— PubChem BioAssay AID1159580 (chemical genetic matrix, 2015)
